In the supplement of paper PMC13380429:
Unmarked numbers belong to inactive results.

Test system: Vero E6 infected with SARS-CoV-2
Assay: inhibition of SARS-CoV-2 cytopathic effect; higher = more antiviral protection, active = above 15
Conditions: 10000 nM; 48 h

Compound	inhibition of SARS-CoV-2 cytopathic effect
C#C[C@]1(O)CC[C@H]2[C@@H]3CCc4cc(OC5CCCC5)ccc4[C@H]3CC[C@@]21C [quinestrol]	15.7% (active)
COc1ccccc1OC(=O)C(C)c1ccc(CC(C)C)cc1 (centres undefined) [metoxibutropate]	-3.16%
CC[C@]1(O)C[C@@H]2CN(CCc3c([nH]c4ccccc34)[C@@](C(=O)OC)(c3cc4c(cc3OC)N(C)[C@H]3[C@@](O)(C(N)=O)[C@H](O)[C@]5(CC)C=CCN6CC[C@]43[C@@H]65)C2)C1 [vindesine]	-2.18%
CNC(=O)[C@H](Cc1c[nH]c2ccccc12)NC(=O)[C@@H](CC(=O)NO)CC(C)C [ilomastat]	-0.18%
N#CC1(c2ccc(NC(=O)c3cccnc3NCc3ccncc3)cc2)CCCC1 [apatinib]	-0.18%
CN1[C@@H]2CC[C@H]1C[C@@H](OC(=O)C(CO)c1ccccc1)C2 (some centres undefined)	0.64%
Cc1cccc(/C=N/Nc2cc(N3CCOCC3)n3nc(-c4ccncc4)cc3n2)c1	13.2%
OC[C@H]1O[C@H](O[C@]2(CCl)O[C@H](CCl)[C@@H](O)[C@@H]2O)[C@H](O)[C@@H](O)[C@H]1Cl [sucralose]	-0.48%
O=C(/C=C/c1ccc(O)c(O)c1)O[C@H](Cc1ccc(O)c(O)c1)C(=O)O [rosmarinic-acid]	3.05%
Clc1cccc(C(c2ccc3[nH]cnc3c2)n2ccnc2)c1 (centres undefined) [liarozole]	1.64%
CN(C)CCCCSC(=N)N	2.12%
COc1cc2c(Nc3ccc(Cl)c(Cl)c3F)ncnc2cc1OC[C@@H]1C[C@@H]2CN(C)C[C@@H]2C1	-22.4%
CCCCCCCCCCCCCC(=O)OC(C)C [isopropyl-myristate]	-0.15%
N#Cc1c(N)nc(SCc2ncc[nH]2)c(C#N)c1-c1ccc(O)cc1	0.18%
CN(C)C(=O)Oc1cccc([N+](C)(C)C)c1 [neostigmine]	-0.84%
COC(=O)c1c(C)[nH]c(C)c1C(=O)c1ccccc1Cc1ccccc1	-3.09%
NC(=O)c1ccc([N+](=O)[O-])cc1Cl [aklomide]	0.79%

Compound	inhibition of SARS-CoV-2 cytopathic effect
O=C(Nc1cc(Cl)cc(Cl)c1O)c1c(O)c(Cl)cc(Cl)c1Cl [oxyclozanide]	-1.62%
CCCNC(C)(C)COC(=O)c1ccccc1 [meprylcaine]	-5.76%
Cc1noc(NS(=O)(=O)c2ccc(N)cc2)c1C [sulfafurazole]	0.12%
[O-][n+]1cccc(CO)c1 [mepiroxol]	2.31%
Cc1ccccc1N1CCN(CCc2nnc3n2CCCC3)CC1 [dapiprazole]	0.44%
Cn1c(=O)n(-c2ccc(C(C)(C)C#N)cc2)c2c3cc(-c4cnc5ccccc5c4)ccc3ncc21	-5.4%
C[N+](C)(C)CCCCCC[N+](C)(C)C [hexamethonium]	-1.17%
COc1cc(O)c2c(c1)C(=O)c1cc(C)cc(O)c1C2=O [rheochrysidin]	-0.59%
CC(=O)c1ccc(NS(C)(=O)=O)c(Oc2ccc(F)cc2F)c1	2.13%
Cc1cc(-c2nc(C(=O)Nc3cn(C4CCOCC4)nc3C(N)=O)co2)ccn1	-5.6%
CC(C)C[C@@H](C(=O)N[C@H](C(=O)OC1CCCC1)c1ccccc1)[C@H](O)C(=O)NO [tosedostat]	4.94%
C[C@H](CCC(=O)O)[C@H]1CC[C@H]2[C@@H]3CC[C@@H]4C[C@H](O)CC[C@]4(C)[C@H]3C[C@H](O)[C@]12C [deoxycholic-acid]	-0.42%
C[C@H](c1ccc2ccc(OC3CCC(C(F)(F)F)CC3)c(C(F)(F)F)c2c1)N1C2CCC1CC(C(=O)O)C2 (some centres undefined) [autotaxin-modulator-1]	1.02%
c1ccc2c(CC3=NCCN3)cccc2c1 [naphazoline]	0.73%
COC(=O)c1ccc(O)cc1 [methylparaben]	2.64%
CC[C@H](c1ccc(O)cc1)[C@@H](CC)c1ccc(O)cc1 [hexestrol]	2.9%
Nc1nc(=O)[nH]cc1F [flucytosine]	1.48%
